Here are results for one molecule from the supplement of paper PMC8728848.

Assay in all cases: glycan array binding signal (z-score within array); higher = stronger binding
Common to all, as to details: glycan notation: IUPAC condensed, linker removed

The target of test [1] is Gal(b1-4)GlcNAc(b1-3)Gal(b1-4)GlcNAc. Summed up:
(§1)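 The binding signal is a Z-score computed within each array and averaged over linkers. Arrays of the same protein sequence at different concentrations or buffers were also averaged together. Data originate from 3228 arrays in the Consortium for Functional Glycomics database, kept only where the protein sequence was available.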

Test [2] concerns the target Gal(b1-4)GlcNAc(b1-6)GalNAc. Summed up: as §1
The target of another test is Gal3S6S(b1-4)GlcNAc6S. Summed up: as §1
Another test concerns the target GalNAc(a1-3)GalNAc. Put shortly:
as §1

The target in test [3] is GalNAc(a1-3)GalNAc(b1-3)Gal(a1-4)Gal(b1-4)GlcNAc. Summed up: as §1
In the next test the target is GalNAc(b1-3)Gal. Put shortly: as §1
In test [4] the target is GalNAc(b1-3)Gal(a1-6)Gal(b1-4)Glc. Put shortly:
as §1

Test [5] concerns the target GalNAc(b1-4)GlcNAc(b1-2)Man. Put shortly: as §1
A further test concerns the target GalNAc(b1-4)GlcNAc6S. Summed up: as §1
A further test concerns the target GlcNAc(b1-4)GlcNAc. Summed up:
as §1

The target in test [6] is GlcNAc(b1-4)GlcNAc(b1-4)GlcNAc. Put shortly: as §1
The next test deals with GlcNAc(b1-6)GalNAc. Summed up: as §1
A further test concerns the target Kdn(a2-6)Gal(b1-4)GlcNAc. Put shortly:
as §1

Test [7] concerns the target Neu5Ac(a2-3)Gal(b1-3)GalNAc. Put shortly:
as §1

The target of test [8] is Neu5Ac(a2-3)Gal(b1-3)GlcNAc(b1-4)Gal(b1-4)Glc. Put shortly:
as §1

For test [9], the target named is Neu5Ac(a2-3)Gal(b1-4)GlcNAc(b1-3)Gal(b1-4)GlcNAc. Summed up:
as §1

The target of test [10] is Neu5Ac(a2-3)Gal(b1-4)GlcNAc(b1-3)[Neu5Ac(a2-3)Gal(b1-4)GlcNAc(b1-6)]GalNAc. Summed up: as §1
For test [11], the target named is Neu5Ac(a2-3)Gal(b1-4)GlcNAc6S. Summed up: as §1
Test [12] addresses Neu5Ac(a2-8)Neu5Ac(a2-3)Gal(b1-3)GalNAc(b1-4)[Neu5Ac(a2-8)Neu5Ac(a2-3)]Gal(b1-4)Glc. Summed up:
as §1

Test [13] addresses Neu5Ac(a2-8)Neu5Ac(a2-3)Gal(b1-4)GlcNAc. Summed up: as §1
Test [14] concerns the target Neu5Ac(a2-8)Neu5Ac(a2-8)Neu5Ac(a2-8)Neu5Ac(a2-3)[GalNAc(b1-4)]Gal(b1-4)Glc. Put shortly: as §1
Test [15] deals with Neu5Gc(a2-8)Neu5Ac(a2-3)Gal(b1-4)GlcNAc. Summed up: as §1
Test [16] concerns the target Neu5Gc(a2-8)Neu5Gc(a2-6)Gal(b1-4)GlcNAc. Summed up: as §1

The entries come from a sample that favours the strongest signals as a whole.

B1: MGL (Homo sapiens), Q8IUN9 (protein)
chain: MTRTYENFQYLENKVKVQGFKNGPLPLQSLLQRLCSGPCHLLLSLGLGLLLLVIICVVGFQNSKFQRDLVTLRTDFSNFTSNTVAEIQALTSQGSSLEETIASLKAEVEGFKQERQAGVSELQEHTTQKAHLGHCPHCPSVCVPVHSEMLLRVQQLVQDLKKLTCQVATLNNNASTEGTCCPVNWVEHQDSCYWFSHSGMSWAEAEKYCQLKNAHLVVINSREEQNFVQKYLGSAYTWMGLSDPEGAWKWVDGTDYATGFQNWKPGQPDDWQGHGLGGGEDCAHFHPDGRWNDDVCQRPYHWVCEAGLGQTSQESH
Regarding B1, the “glycan array binding signal (z-score)” value in test [1] was -0.242; in [2], 4.14; with Gal3S6S(b1-4)GlcNAc6S it was -0.242; in the test with GalNAc(a1-3)GalNAc, 0.346; in [3], 0.634; with GalNAc(b1-3)Gal, 3.3. For the same molecule, the “glycan array binding signal (z-score)” value in test [4] is 3.77; in test [5] it was 3.9; with GalNAc(b1-4)GlcNAc6S, 4.05; in the test with GlcNAc(b1-4)GlcNAc it was -0.243; in test [6] it was -0.253; in the test with GlcNAc(b1-6)GalNAc it was 4.7. The “glycan array binding signal (z-score)” value is -0.245 in the test with Kdn(a2-6)Gal(b1-4)GlcNAc; -0.241 in test [7]; -0.251 in [8]; -0.238 in test [9]; -0.527 in test [10]; -0.244 in [11]. The “glycan array binding signal (z-score)” value is -0.243 in [12]; -0.259 in test [13]; 3.54 in [14]; -0.237 in [15]; -0.246 in test [16].
